Screens (PubChem BioAssay)
Sampled rows, rich in hits. Any-hit rate of the full collection: about 19%.
Pf growth 96h: P. falciparum growth inhibition at 96 hours | P. falciparum luciferase reporter growth, 96 h | Potency, µM (highest dose often 28.7 µM), for the others: at the highest dose activity change, negative = inhibition, hits mostly inhibitors | actives 6.9% (n = 320,000) | AID 504834; also: potency is read from the fitted curve at half-maximal effect; % is scaled to controls: 0 for no effect and ±100 for the full control effect
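Readout is luminescence from an integrated firefly luciferase in P. falciparum. Red cells, 2% hematocrit and 0.05% parasitemia final, were cultured with compound through two parasite generations (96 hours) at 37 C, 5% CO2.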
Pf growth 48h: P. falciparum growth inhibition at 48 hours (one generation); P. falciparum luciferase growth in erythrocytes, 48 h; Potency, µM (doses to about 28.7 µM), for inactives: top-dose activity change, negative = inhibition, usual class: inhibitors; actives 5.9% (n = 310,000); also: potency is read from the fitted curve at half-maximal effect; % is scaled to controls: 0 for no effect and ±100 for the full control effect
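Luminescence readout; reporter = integrated firefly luciferase in P. falciparum. RBC culture at 2% hematocrit, 0.1% parasitemia final, 37 C/5% CO2; decreased signal taken as growth inhibition.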
Cycloheximide cs: counter-screen for Shiga toxin inhibitors: cycloheximide protein synthesis inhibition; cell reporter, cycloheximide protein synthesis inhibition counterscreen; max response, %; actives 12% (n = 300,000); in the data active = max response mostly above about 13%, no sharp cut-off; inactive = mostly below about 14%; also: read at 38.3 µM for the half of the compounds with a filed dose; 0% is about no effect
Shiga toxin inh: Shiga toxin inhibition | Vero cells, Shiga toxin protein synthesis inhibition reporter | inhibition, % at 38.7 µM | actives 9.2% (n = 290,000); in the data active = inhibition mostly above about 28%, no sharp cut-off; inactive = mostly below about 43%; also: 0% is about no effect
MARV entry inh: blocks Marburg virus binding to or entry into cells. actives 1.8% (n = 300,000). Potency, µM (doses to about 37.8 µM), for inactives: top-dose activity change, negative = inhibition, actives largely listed as inhibitors. Marburg virus pseudotyped entry inhibition, cell reporter. AID 540276; calls by dose curve; tested in HEK293 cells; also: potency is read from the fitted curve at half-maximal effect; % is scaled to controls: 0 for no effect and ±100 for the full control effect
LASV entry inh: Lassa virus entry inhibition. AID 540256. Lassa virus pseudotype entry inhibition, cell reporter. actives 1.2% (n = 300,000). Potency, µM (series often up to 37.9 µM), for inactives: at the highest dose activity change, negative = inhibition, usual class: inhibitors; calls by dose curve; tested in HEK293 cells; also: potency is read from the fitted curve at half-maximal effect; % is scaled to controls: 0 for no effect and ±100 for the full control effect; nearly all actives have a fitted effect of over 50% in size
The depositor's hits bear a star; i = inactive; ? = inconclusive; nt = no result given; [ ] = another dose, or the depositor's remark. Unless noted, calls follow the shape of the dose curve; as a rule, active = well fitted inhibition curve with a large enough effect; inconclusive = small, poorly fitted or top-dose-only effect, or another doubt; inactive = no such curve, though single readings can be large or run the other way.

SMILES	Pf growth 96h	Pf growth 48h	Cycloheximide cs	Shiga toxin inh	MARV entry inh	LASV entry inh
O=C(/C(=C/O)N=Nc1cccc(C(F)(F)F)c1)c1ccccc1	?	?	9	46	?	?
COc1ccc2c(c1OC)C(=O)N(c1cccc(/C=C/C(=O)O)c1)C2	-16%	-15%[0.00184 µM]	-4	-4	nt	nt
CCOc1cc(/C=N/NC(=O)COc2ccc(Cl)cc2)ccc1OS(=O)(=O)c1ccccc1	?	nt	6	16	6.5µM*	?
CCCCCCSc1ccc([C@@H]2[C@H]3C(=O)N(C)C(=O)[C@H]3[C@]3(C(=O)OC)CCCCN23)cc1OC	7.4µM*	?	nt	nt	nt	nt
COc1ccc(C(=O)c2c(C)c3cc(C)ccc3n2CC(O)CN2CCOCC2)cc1 (centres undefined)	12µM*	?	-3	-11	?	?
CS(=O)(=O)N(CC(=O)Nc1ccc(Br)cc1)c1ccccc1Br	nt	nt	nt	nt	nt	-9%[46.1 µM]
Fc1ccc(Oc2nc(-c3ccccn3)nc3ccccc23)cc1	4.7µM*	1.7µM*	51*	67*	?	-15%
Clc1ccc(CCNc2nc3ccccc3s2)cc1	44%	59%	10	25	-76%	?
CC(C)(C)C1CCc2c(sc(NC(=O)c3ccncc3)c2C(N)=O)C1 (centres undefined)	51%	-11%	16*	11	?	?
O=C(COC(=O)c1nc(Cl)ccc1Cl)NC1CCS(=O)(=O)C1 (centres undefined)	-14%	0%	nt	nt	-17%	-2%
COC(=O)CCCC(=O)N1CCC(CCC(=O)NCc2ccc(F)cc2)CC1	15µM*	-19%	-1	-4	-8%[46.1 µM]	-1%[46.1 µM]
CCc1ccc(Nc2cc(C)nc3nc(C)nn23)cc1	-10%	1.3µM*	-2	-3	-1%	-7%
NC(=O)c1ccccc1NC(=O)/C=C/C(=O)O	-38%	nt	35*	53*	10%[46.1 µM]	-4%
COc1cc2cc(C(=O)O)n(C)c2c(OC)c1OC	?	7%	-2	-7	-2%	22%
CCOC(=O)N1CCN(c2cc(=O)n(-c3ccccc3Cl)c(=O)[nH]2)CC1	0%	7%	-4	-2	nt	nt
O=C(NCc1ccco1)c1ccc(Cn2c(=O)c3ccccc3n(Cc3ccc(Cl)cc3)c2=O)cc1	-30%	12µM*	4	-11	-24%	-17%
Cc1occc1C(=O)NC(C)C12CC3CC(CC(C3)C1)C2 (centres undefined)	12%	?	9	-23	-14%[46.1 µM]	0%[46.1 µM]
COc1ccc(-c2nc(CNC(=O)NC3CCCCC3)c(C)o2)c(OC)c1	nt	nt	nt	nt	nt	-2%[46.1 µM]
Cc1cc(C)c(OCC(=O)N(Cc2cccc(F)c2)Cc2ccco2)c(C)c1	nt	nt	nt	nt	?	-12%[46.1 µM]
CCn1cc(C(=O)N[C@H](C(=O)NC(C)(C)CO)C(C)C)c(=O)c2cc3c(cc21)OCO3	8.3µM*	?	-5	-7	nt	nt
COc1ccccc1Oc1ccc(S(=O)(=O)N2CCCC2)cc1	-11%	-3%	8	17	13%	1%
CN(C)c1ccc(N=Nc2ccc(S(=O)(=O)O)cc2)c2ccccc12	?	7%	-2	-1	nt	nt
CCC(C)NS(=O)(=O)c1ccc(NC(=O)c2cccs2)cc1 (centres undefined)	38%	1%	-3	-2	12%[46.1 µM]	0%[46.1 µM]
CN1CCN(c2ccc(C(F)(F)F)cc2NC(=O)Nc2ccccc2)CC1	1.5µM*	nt	5	-8	nt	nt
COC(=O)c1c(-c2ccncc2)csc1NC(=O)c1ccoc1C	nt	66%	21*	66*	?	13%
SMILES	Pf growth 96h	Pf growth 48h	Cycloheximide cs	Shiga toxin inh	MARV entry inh	LASV entry inh
O=C(Nc1nnc(C2CC2)o1)c1ccc(S(=O)(=O)N2CCCCC2)cc1	17µM*	?	-3	-10	-23%[46.1 µM]	-7%[46.1 µM]
COCCNC(=O)c1cc2oc3ccccc3c2n1C	nt	144%	62*	89*	22%	-5%
O=C(CSc1nnc(-c2ccco2)n1Cc1ccco1)Nc1ccccc1	?	10%	-2	-2	-7%	-9%
Cn1c(=O)[nH]c(=O)c2c1nc(N1CCCCCC1)n2CCCSc1nc2ccccc2o1	19%	12µM*	-3	-6	?	?
COc1ccc(C(=O)N2C(=S)NC(=O)/C2=C\c2ccc(C)cc2)cc1	164%	-2%	22*	21	20%	23%
O=c1cc(CO)oc(CN2CCN(c3ccccc3)CC2)c1O	-11%	27%	2	-10	?	?
Cc1ccc2sc(NC(=O)CN3C(=O)c4ccccc4C3=O)nc2c1C	15%	9%	-3	-15	-5%	-3%
Cc1cc(Cl)ccc1NC(=O)C1CCCN(c2nnc(C)c3c(C)n(-c4ccccc4)nc23)C1 (centres undefined)	nt	nt	nt	nt	nt	-2%[46.1 µM]
Cc1nn(CCCC(=O)Nc2sc3c(c2C#N)CCC3)c(C)c1[N+](=O)[O-]	?	28%	6	15	-22%	0%
CCOc1ccc(NC(=O)c2cc3c(C)nc4ccccc4c3o2)cc1	14%	?	-4	1	nt	nt
O=C(COc1ccc2ccccc2c1)N1CCN(Cc2c[nH]c3ccccc23)CC1	3.3µM*	12µM*	17*	19	?	16%
Cc1cc(-c2ccc(Cl)cc2Cl)c(C#N)c(=O)[nH]1	8%	25%	21*	44*	nt	nt
O=C(CCNC(=O)c1ccc([N+](=O)[O-])cc1)Nc1cccc(S(=O)(=O)N2CCCCC2)c1	2%	89%	2	-5	nt	nt
CN(C)c1ccc(N=Nc2cccc3ccoc23)cc1	203%	i	56*	137*	nt	nt
CNc1ccc2nc3ccccc3[n+](C)c2c1	0.17µM*	0.17µM*	35*	67*	nt	nt
CCOC(=O)c1ccc(NC(=O)c2ccc(NC(=O)c3ccccc3)cc2)cc1	29%	nt	-4	-13	-14%	-5%
C[C@@H](C(=O)O)[C@@H]1C[C@@]1(C)[C@@H](NC(=O)OCc1ccccc1)c1ccccc1	-15%	32%	-2	-7	16%	5%
Cc1ccc(S(=O)(=O)N2CCN(C)CC2)c(C)c1	2.6µM*	-1%	-4	-12	0%	17%
COc1ccc([C@]23Cc4ccccc4[C@H](O2)C2=C(O3)C(=O)c3ccccc3C2=O)cc1	nt	nt	nt	nt	11%[14.2 µM]	nt
Oc1ccc(Br)cc1/C=N/N1CCCCC1	148%	95%	52*	82*	26%	11%
Nc1cc(Cl)nc(N/N=C/c2ccc([N+](=O)[O-])cc2)n1	4.7µM*	?	6	10	?	18%
Cc1cc(N2CCCC2)nc(N2C3CCC2CC(O)(c2ccc(F)cc2)C3)n1 (centres undefined)	145%	?	-6	18	nt	nt
CCOC(=O)CSc1nnc(-c2ccc(OC)cc2)o1	nt	nt	nt	nt	4%[46.1 µM]	2%[46.1 µM]
Cc1cc2c([nH]c3ccccc32)c2c1OC(C)(C)C=C2	-26%	141%	47*	87*	nt	nt
Cc1ccc(Cn2nnc3c(=O)[nH]c(C4CCN(S(=O)(=O)c5cc(C)ccc5C)CC4)nc32)cc1	nt	5.2µM*	-2	-12	?	14µM*
